# Laboratory results reported in PubChem BioAssay (Tox21).
# Results filed as inconclusive are left out. Entries that show only a call come without a potency. Where a structure was tested more than once in an assay, its records may differ in their call. The source made the active and inactive calls. Unless noted, the call rests on the fitted dose curve.
# Key:
# [1] = Nuclear factor erythroid 2-related factor 2/antioxidant responsive element (Nrf2/ARE) small molecule agonists: qHTS cell viability counter screen in human keratinocytes (AID 1919968; active means well fitted curve in the direction sought with a large enough effect in the repeat runs; an effect the other way counts as inactive or inconclusive; further: nearly all actives have a fitted effect of over 55% in size)
# How it was run: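 In human HaCaT keratinocytes stably expressing an ARE-driven luciferase, compound exposure lasted 23 h at 37 C under 5% CO2. Viable cells are quantified with a protease-based fluorogenic reagent (CellTiter-Fluor) read 1 h after addition.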
# [2] = Nuclear factor erythroid 2-related factor 2/antioxidant responsive element (Nrf2/ARE) small molecule agonists: luciferase reporter gene qHTS assay in human keratinocytes (AID 1919969); further: nearly all actives have a fitted effect of over 35% in size; further: potency means the concentration at half of the fitted maximal effect
# [3] = molecular target: Gonadotropin-releasing hormone receptor (Homo sapiens) (UniProt P30968); experiment: Human gonadotropin-releasing hormone receptor (GnRHR) small molecule agonists, calcium flux assay in GnRHR-HEK293 cells (AID 1920063); further: nearly all actives have a fitted effect of over 35% in size
# Sequence of Gonadotropin-releasing hormone receptor (Homo sapiens) (P30968 whole entry, looked up): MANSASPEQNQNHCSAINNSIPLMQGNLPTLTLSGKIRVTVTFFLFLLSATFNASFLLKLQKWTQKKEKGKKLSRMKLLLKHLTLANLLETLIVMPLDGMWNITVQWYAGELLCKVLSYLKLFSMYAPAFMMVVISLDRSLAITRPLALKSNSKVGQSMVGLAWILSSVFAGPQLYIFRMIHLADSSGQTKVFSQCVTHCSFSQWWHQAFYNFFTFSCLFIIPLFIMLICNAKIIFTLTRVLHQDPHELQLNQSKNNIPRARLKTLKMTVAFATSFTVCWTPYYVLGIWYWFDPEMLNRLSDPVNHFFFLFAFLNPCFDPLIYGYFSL
# How it was run: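 Intracellular calcium rise is the read-out: engineered human GnRHR HEK293 cells, dye-loaded, are exposed to DMSO-dissolved compounds and fluorescence at Ex/Em 480/540 is tracked for 3 min.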
# [4] = molecular target: KiSS-1 receptor (Homo sapiens) (UniProt Q969F8); experiment: Human kisspeptin (KISS1R) small molecule agonists, calcium flux assay in KISS1R-HEK293 cells (AID 1920064; active means well fitted curve in the direction sought with a large enough effect in the repeat runs; an effect the other way counts as inactive or inconclusive)
# Sequence of KiSS-1 receptor (Homo sapiens) (Q969F8 whole entry, looked up): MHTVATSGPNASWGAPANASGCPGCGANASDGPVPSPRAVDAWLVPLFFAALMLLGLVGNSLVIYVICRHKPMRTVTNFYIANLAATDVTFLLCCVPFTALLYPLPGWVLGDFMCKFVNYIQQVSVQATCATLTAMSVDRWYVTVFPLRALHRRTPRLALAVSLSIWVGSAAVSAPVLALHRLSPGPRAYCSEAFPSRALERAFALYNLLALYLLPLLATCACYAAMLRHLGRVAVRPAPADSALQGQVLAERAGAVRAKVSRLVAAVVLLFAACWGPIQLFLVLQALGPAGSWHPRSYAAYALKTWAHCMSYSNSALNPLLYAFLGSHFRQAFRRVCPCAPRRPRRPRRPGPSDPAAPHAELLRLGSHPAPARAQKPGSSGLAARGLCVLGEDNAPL
# How it was run: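 Concentration-response testing used 15 concentrations in triplicate on human KISS1R-expressing HEK293 cells. Calcium-dependent fluorescence (Ex/Em 480/540) was followed kinetically for 3 min after compound transfer.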
# [5] = G protein-coupled receptor (GPCR) small molecule agonists, calcium flux assay: HEK293 wild type cell line counter screen (AID 1920065)
# How it was run: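 Fluorescence intensity signals activation. After overnight (18 h) culture and a 1 h calcium dye load at 37 C, compounds are added by pin tool and the plate read at 480/540 nm for 3 min in 1 s steps.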
# [6] = p53 small molecule agonists, cell-based qHTS assay with human liver microsomes (AID 1963577);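 further: p53 response element beta-lactamase reporter cells with liver microsomes plus NADPH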
# How it was run: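 p53RE-bla cells; 5 h settle, 37 C/5% CO2; cpd + HLM 0.5 mg/mL + NADPH 0.5 mg/mL (final); 16 h 37 C; LiveBLAzer 2 h RT dark; fluorescence readout.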
# [7] = p53 small molecule agonists, cell-based qHTS assay with rat liver microsomes (AID 1963578)
# How it was run: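 Rat liver microsome activation: microsomes 0.5 mg/mL, NADPH 0.5 mg/mL final; p53RE-bla cells, 16 h 37 C; LiveBLAzer readout, 2 h RT dark.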
# [8] = p53 small molecule agonists, cell-based qHTS assay with human liver microsomes: qHTS cell viability counter screen (AID 1963579); further: nearly all actives have a fitted effect of over 45% in size
# How it was run: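 Luminescent CellTiter-Glo read-out, 30 min at room temperature, gauged cytotoxicity in p53RE-bla cells exposed 16 h at 37 C to DMSO-dissolved compounds with metabolic activation by human liver microsomes and NADPH, each 0.5 mg/mL final.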
# [9] = p53 small molecule agonists, cell-based qHTS assay with rat liver microsomes: qHTS cell viability counter screen (AID 1963580); further: nearly all actives have a fitted effect of over 45% in size
# How it was run: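 Rat liver microsome (0.5 mg/mL final) and NADPH (0.5 mg/mL final) co-incubation with compounds for 16 h at 37 C on HCT-116 p53RE-bla cells; cytotoxicity taken from intracellular ATP luminescence.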
# [10] = p53 small molecule agonists, cell-based qHTS assay: qHTS cell viability counter screen (AID 1963581); further: nearly all actives have a fitted effect of over 45% in size
# How it was run: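 Luminescence from CellTiter-Glo, reflecting ATP content, serves as the cytotoxicity measure; it is taken after the 2 h reporter substrate step in HCT-116 p53RE-bla cells dosed for 16 h at 37 C.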
# [11] = p53 small molecule agonists, cell-based qHTS assay (AID 1963582; active means well fitted activation curve with a large enough effect in the signal ratio in the repeat runs, not every such curve was filed as active; the % refers to the signal ratio)
# How it was run: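 After plating, p53RE-bla cells sat 5 h in the incubator; compounds or DMSO vehicle were pinned in; a 16 h incubation at 37 C followed; FRET substrate was added and, 2 h later at RT, fluorescence was measured.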
# [12] = molecular target: 5-hydroxytryptamine receptor 2A (Homo sapiens) (UniProt P28223); experiment: 5-hydroxytryptamine receptor 2A (HTR2A) small molecule antagonists, cell-based qHTS assay (AID 1963586); further: nearly all actives have a fitted effect of over 45% in size
# Sequence of 5-hydroxytryptamine receptor 2A (Homo sapiens) (P28223 whole entry, looked up): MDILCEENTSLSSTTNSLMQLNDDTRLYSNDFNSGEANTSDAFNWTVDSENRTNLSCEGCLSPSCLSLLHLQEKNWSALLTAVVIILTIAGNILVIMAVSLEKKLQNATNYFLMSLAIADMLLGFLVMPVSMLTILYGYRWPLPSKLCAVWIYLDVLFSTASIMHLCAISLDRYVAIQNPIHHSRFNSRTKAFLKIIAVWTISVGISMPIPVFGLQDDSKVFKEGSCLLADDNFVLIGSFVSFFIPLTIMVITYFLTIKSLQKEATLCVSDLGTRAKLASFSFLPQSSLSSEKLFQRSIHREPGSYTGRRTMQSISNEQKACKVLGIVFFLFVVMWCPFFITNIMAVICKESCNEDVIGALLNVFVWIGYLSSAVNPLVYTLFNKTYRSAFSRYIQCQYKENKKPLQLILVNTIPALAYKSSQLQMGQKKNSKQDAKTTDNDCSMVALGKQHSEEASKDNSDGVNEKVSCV
# How it was run: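 CHO cells stably expressing human HTR2A were plated for 18 h at 37 C, then loaded with calcium dye for 1 h. Compounds were preincubated 5 min at room temperature before DOI (4 nM solution) was added. Kinetic fluorescence was read for 3 min.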
# [13] = molecular target: Muscarinic acetylcholine receptor M1 (Homo sapiens) (UniProt P11229); experiment: Cholinergic receptor muscarinic 1 (CHRM1) small molecule antagonists, cell-based qHTS assay (AID 1963588); further: nearly all actives have a fitted effect of over 40% in size
# Sequence of Muscarinic acetylcholine receptor M1 (Homo sapiens) (P11229 whole entry, looked up): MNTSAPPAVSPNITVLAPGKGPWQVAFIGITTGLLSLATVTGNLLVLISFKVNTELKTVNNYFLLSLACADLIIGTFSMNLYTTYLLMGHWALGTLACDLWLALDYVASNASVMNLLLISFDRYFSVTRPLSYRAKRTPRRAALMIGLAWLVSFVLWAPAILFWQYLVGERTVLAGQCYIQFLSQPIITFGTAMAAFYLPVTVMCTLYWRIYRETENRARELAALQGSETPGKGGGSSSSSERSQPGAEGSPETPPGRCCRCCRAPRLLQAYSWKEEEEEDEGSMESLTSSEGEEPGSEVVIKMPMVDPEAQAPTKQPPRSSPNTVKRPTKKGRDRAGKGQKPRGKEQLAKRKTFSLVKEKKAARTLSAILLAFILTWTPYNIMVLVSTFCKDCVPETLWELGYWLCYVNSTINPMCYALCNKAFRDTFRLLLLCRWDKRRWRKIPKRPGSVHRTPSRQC
# How it was run: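 Compounds were tested at 15 concentrations in three independent runs. Dye-loaded CHRM1-CHO cells were exposed 5 min at room temperature before stimulation by acetylcholine added at 50nM. Intracellular calcium was read kinetically on FDSS for 3 min.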
# [14] = molecular target: Muscarinic acetylcholine receptor M1 (Homo sapiens) (UniProt P11229); experiment: Cholinergic receptor muscarinic 1 (CHRM1) small molecule agonists, cell-based qHTS assay (AID 1963589); further: nearly all actives have a fitted effect of over 35% in size
# How it was run: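 Fluorescent calcium dye reports M1 activation in stably transfected CHO cells. Compounds, 15 concentrations, added after 1 h dye loading at 37 C; kinetic reading at 1 sec intervals.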
# [15] = cAMP Responsive Elements (CRE) small molecule agonists, cell-based qHTS assay (AID 1963590)
# How it was run: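 Compound exposure lasted 3 h at 37 C/5% CO2 in CRE-bla HEK 293T cells grown in assay medium with 10% dialyzed FBS and 25 mM HEPES. Reporter signal came from LiveBLAzer B/G FRET substrate, 2 h, room temperature.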
# [16] = cAMP Responsive Elements (CRE) small molecule antagonists, cell-based qHTS assay (AID 1963591; active means well fitted inhibition curve with a large enough effect in the signal ratio in the repeat runs, not every such curve was filed as active; the % refers to the signal ratio)
# How it was run: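 Stimulation used NKH477 at a final 0.25 uM for 3 h in compound-treated CRE-bla HEK293T cells, seeded 18 h beforehand. Reporter activity was measured with LiveBLAzer B/G FRET substrate after 2 h at room temperature.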
# [17] = molecular target: Beta-2 adrenergic receptor (Homo sapiens) (UniProt P07550); experiment: Adrenergic beta2 receptor (ADRB2) small molecule antagonists, cell-based qHTS assay (AID 1963592); further: series mostly up to about 92 µM; nearly all actives have a fitted effect of over 50% in size
# Sequence of Beta-2 adrenergic receptor (Homo sapiens) (P07550 whole entry, looked up): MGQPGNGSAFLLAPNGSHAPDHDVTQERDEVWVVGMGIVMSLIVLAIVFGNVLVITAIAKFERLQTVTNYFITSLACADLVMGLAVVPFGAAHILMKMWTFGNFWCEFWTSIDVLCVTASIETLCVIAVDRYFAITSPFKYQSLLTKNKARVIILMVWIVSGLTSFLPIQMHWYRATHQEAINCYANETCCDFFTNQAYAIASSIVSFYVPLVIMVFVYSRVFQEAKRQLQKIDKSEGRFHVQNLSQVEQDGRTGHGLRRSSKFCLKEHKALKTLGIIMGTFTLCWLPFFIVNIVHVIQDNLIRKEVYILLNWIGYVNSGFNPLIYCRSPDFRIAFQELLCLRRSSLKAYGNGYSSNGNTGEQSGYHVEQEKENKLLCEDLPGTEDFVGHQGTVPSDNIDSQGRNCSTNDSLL
# How it was run: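 Assay format: CHO-ADRB2 cells, 18-20hr seeding at 37C/5% CO2, then compound plus 1nM isoproterenol agonist mix for 0.5hr RT. Homogeneous time-resolved fluorescence cAMP detection after 1hr, expressed as 665/615 nm ratio.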
# [18] = molecular target: D(2) dopamine receptor (Homo sapiens) (UniProt P14416); experiment: Dopamine D2 receptor (DRD2) small molecule agonists, cell-based qHTS assay (AID 1963594); further: nearly all actives have a fitted effect of over 35% in size
# Sequence of D(2) dopamine receptor (Homo sapiens) (P14416 whole entry, looked up): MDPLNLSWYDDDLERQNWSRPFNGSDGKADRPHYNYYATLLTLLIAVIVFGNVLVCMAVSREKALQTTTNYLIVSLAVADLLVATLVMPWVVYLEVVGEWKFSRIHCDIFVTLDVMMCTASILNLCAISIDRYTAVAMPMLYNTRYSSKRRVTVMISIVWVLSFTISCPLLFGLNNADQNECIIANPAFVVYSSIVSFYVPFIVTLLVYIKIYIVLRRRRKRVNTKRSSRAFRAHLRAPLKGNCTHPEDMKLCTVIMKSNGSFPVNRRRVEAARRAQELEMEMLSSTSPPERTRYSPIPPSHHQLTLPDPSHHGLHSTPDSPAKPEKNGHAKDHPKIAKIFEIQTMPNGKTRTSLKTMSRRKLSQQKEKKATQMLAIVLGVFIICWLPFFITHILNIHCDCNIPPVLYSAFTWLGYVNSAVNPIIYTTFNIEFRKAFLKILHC
# How it was run: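 cAMP accumulation in DRD2-HEK293 cells measured by HTRF after 1 h detection; compounds added 10 min before NKH477 (200nM […]) forskolin-analogue stimulation, 30 min at room temperature, with Ro20-1724 present at 0.1 mM final.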
# [19] = molecular target: D(2) dopamine receptor (Homo sapiens) (UniProt P14416); experiment: Dopamine D2 receptor (DRD2) small molecule antagonists, cell-based qHTS assay (AID 1963595; active means well fitted inhibition curve with a large enough effect in the signal ratio in the repeat runs, with a control signal flat; the % refers to the signal ratio)
# How it was run: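 Stable D2 receptor HEK293 line, 24 h after seeding. Compound preincubated 10 min, then quinpirole (12 nM) with forskolin analogue NKH477 (200 nM), 30 min, room temperature. Detection by time-resolved FRET of cAMP.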
# [20] = molecular target: 5-hydroxytryptamine receptor 2A (Homo sapiens) (UniProt P28223); experiment: 5-hydroxytryptamine receptor 2A (HTR2A) small molecule agonists, cell-based qHTS assay (AID 1963587); further: nearly all actives have a fitted effect of over 30% in size; further: potency means the concentration at half of the fitted maximal effect
# How it was run: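 Kinetic calcium-flux fluorescence (2 min, 1 sec intervals) after compound addition in agonist mode. HTR2A-CHO cells were cultured 18 h, then dye-loaded 1 h at 37 C.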
structure (smiles),measurement,setting,value
CN(C)CCO,Potency,[1],inactive
same,Potency,[2],69.1 µM (active) and inactive
same,Potency,[3],inactive
same,Potency,[4],inactive
same,Potency,[5],inactive
same,Potency,[6],inactive
same,Potency,[7],inactive
same,Potency,[8],inactive
same,Potency,[9],inactive
same,Potency,[10],inactive
same,Potency,[11],inactive
same,Potency,[12],inactive
same,Potency,[13],inactive
same,Potency,[14],inactive
same,Potency,[15],inactive
same,Potency,[16],inactive
same,Potency,[17],inactive
same,Potency,[18],inactive
same,Potency,[19],inactive
C[C@@H]1CN(C2CCC(C#N)(c3ccc(F)cc3)CC2)CC[C@]1(C(=O)O)c1ccccc1 (stereo partly specified),Potency,[1],inactive
same,Potency,[2],inactive
same,Potency,[3],inactive
same,Potency,[4],inactive
same,Potency,[5],inactive
same,Potency,[6],inactive
same,Potency,[7],inactive
same,Potency,[8],inactive
same,Potency,[9],inactive
same,Potency,[10],inactive
same,Potency,[11],inactive
same,Potency,[20],inactive
same,Potency,[13],inactive
same,Potency,[14],inactive
same,Potency,[15],inactive
same,Potency,[16],inactive
same,Potency,[17],inactive
same,Potency,[18],inactive
Nc1ccc(N=Nc2ccc(-c3ccc(N=Nc4c(S(=O)(=O)O)cc5cc(S(=O)(=O)O)c(N=Nc6ccccc6)c(O)c5c4N)cc3)cc2)c(N)c1,Potency,[1],inactive
same,Potency,[2],inactive
same,Potency,[3],inactive
same,Potency,[4],inactive
same,Potency,[5],inactive
same,Potency,[6],inactive
same,Potency,[7],inactive
same,Potency,[8],inactive
same,Potency,[9],inactive
same,Potency,[10],inactive
same,Potency,[11],inactive
same,Potency,[12],inactive
same,Potency,[20],31.6 µM (active)
same,Potency,[15],inactive
Cc1ccc(-c2nc3ccc(C)cn3c2CC(=O)N(C)C)cc1,Potency,[1],inactive
same,Potency,[2],inactive
same,Potency,[3],inactive
same,Potency,[4],inactive
same,Potency,[5],inactive
same,Potency,[6],inactive
same,Potency,[7],inactive
same,Potency,[8],inactive
same,Potency,[9],inactive
same,Potency,[10],inactive
same,Potency,[11],inactive
same,Potency,[12],inactive
same,Potency,[13],inactive
same,Potency,[14],inactive
same,Potency,[15],inactive
same,Potency,[16],inactive
same,Potency,[17],inactive
same,Potency,[18],inactive
same,Potency,[19],inactive
Brc1c(Br)c(Br)c(Br)c(Br)c1Br,"activity change, negative = cytotoxicity",[1],1.17% [at 8.39 µM] (inactive)
same,"activity, positive = activation",[2],1.37% [at 8.39 µM] (inactive)
same,activity change,[3],"0.959% [at 5.22 µM, stronger effect = higher value] (inactive)"
same,activation,[4],-5.73% [at 6.97 µM] (inactive)
same,activation,[5],0.0498% [at 5.23 µM] (inactive)
same,activation,[6],1.36% [at 5.99 µM] (inactive)
same,activation,[7],-3.05% [at 5.99 µM] (inactive)
same,"activity change, negative = cytotoxicity",[8],-1.65% [at 5.99 µM] (inactive)
same,"activity change, negative = cytotoxicity",[9],2.93% [at 5.99 µM] (inactive)
same,"activity change, negative = cytotoxicity",[10],-11.2% [at 5.99 µM] (inactive)
same,activation,[11],2.53% [at 5.99 µM] (inactive)
same,"activity, negative = inhibition",[12],-11.3% [at 5.62 µM] (inactive)
same,"activity, negative = inhibition",[13],23.8% [at 5.58 µM] (inactive)
same,activation,[14],-0.148% [at 6.97 µM] (inactive)
same,activation,[15],-0.136% [at 8.39 µM] (inactive)
same,"activity change, negative = inhibition",[16],-5.46% [at 8.39 µM] (inactive)
same,"activity change, negative = inhibition",[17],-9.58% [at 8.39 µM] (inactive)
same,"activity change, negative = inhibition",[19],-0.734% [at 8.38 µM] (inactive)
CCOC(=O)c1ccccc1S(=O)(=O)NC(=O)Nc1nc(Cl)cc(OC)n1,Potency,[1],inactive
same,Potency,[2],inactive
same,Potency,[3],inactive
same,Potency,[4],inactive
same,Potency,[5],inactive
same,Potency,[6],inactive
same,Potency,[7],inactive
same,Potency,[8],inactive
same,Potency,[9],inactive
same,Potency,[10],inactive
same,Potency,[11],inactive
same,Potency,[12],inactive
same,Potency,[20],inactive
same,Potency,[14],inactive
same,Potency,[15],inactive
same,Potency,[16],inactive
same,Potency,[17],inactive
same,Potency,[18],inactive
same,Potency,[19],inactive
C[C@]12CCC(=O)C=C1CC[C@@H]1[C@@H]2CC[C@]2(C)C(=O)CC[C@@H]12,Potency,[1],inactive
same,Potency,[2],inactive
same,Potency,[3],inactive
same,Potency,[4],inactive
same,Potency,[5],inactive
same,Potency,[6],inactive
same,Potency,[7],inactive
same,Potency,[8],inactive
same,Potency,[9],inactive
same,Potency,[10],inactive
same,Potency,[11],inactive
same,Potency,[12],inactive
same,Potency,[18],inactive
same,Potency,[19],inactive
